Experimental data from PubChem BioAssay AID1159580 (chemical genetic matrix, 2015).
Where “and” joins values, the source holds several entries; their conditions need not be identical. Identical values can stand only once. The whole screen tested about 5,500 compounds, of which about 2,000 (36%) were called active. Roughly 18% stayed inconclusive and do not appear here. Rule as the data show it: active = normalized growth mostly below about 0.91 (no sharp cut-off); inconclusive = no clear call, values can overlap the other calls; inactive = mostly above about 0.92. The list shows a part of the results.

Test: chemical genetic growth profiling, strain panel (AID 1159580);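 also: tested at 20 µM; growth read once vehicle control cultures reached saturation at 30 °C; 1 = growth at the plate median or of vehicle wells; lower values mean less growth of the strain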
Conditions: S. cerevisiae deletion strains, growth OD

Measured: normalized growth

COC(=O)C[C@H]1C(C)(C)C2(O)OC34CC2C(=O)[C@]1(C)C3CC[C@]1(C)C4=CC(=O)O[C@H]1c1ccoc1 (some centres not stated)
inactive: locus YAL013W, strain DEP1, active compounds read low 1.01 | locus YAL021C, strain ccr4, active compounds read low 0.99 | locus YAL026C, strain drs2, active compounds read low 0.998 | locus YAL030W, strain snc1, active compounds read low 0.99 | locus YBL061C, strain skt5, active compounds read low 0.999 | locus YBR009C, strain hhf1, active compounds read low 1.01 | locus YBR021W, strain FUR4, active compounds read low 0.976 | locus YBR023C, strain chs3, active compounds read low 0.99 | locus YBR171W, strain sec66, active compounds read low 0.973 | locus YBR229C, strain ROT2, active compounds read low 1.01 | locus YBR231C, strain swc5, active compounds read low 0.986 | locus YBR279W, strain paf1, active compounds read low 0.998 | locus YCL011C, strain gbp2, active compounds read low 0.978 | locus YCL016C, strain dcc1, active compounds read low 1 | locus YCL029C, strain bik1, active compounds read low 1.01 | locus YCL061C, strain MRC1, active compounds read low 1.02 | locus YCL069W, strain vba3, active compounds read low 0.977 | locus YCR088W, strain abp1, active compounds read low 0.978 | locus YDL005C, strain med2, active compounds read low 0.991 | locus YDL035C, strain GPR1, active compounds read low 1 | locus YDL040C, strain nat1, active compounds read low 0.973 | locus YDL074C, strain BRE1, active compounds read low 1.01 | locus YDL101C, strain DUN1, active compounds read low 1 | locus YDL134C, strain PPH21, active compounds read low 1.01 | locus YDL185W, strain tfp1, active compounds read low 1.01 | locus YDL192W, strain arf1, active compounds read low 1.01 | locus YDR001C, strain nth1, active compounds read low 0.991 | locus YDR069C, strain doa4, active compounds read low 0.988 | locus YDR101C, strain arx1, active compounds read low 1.01 | locus YDR137W, strain rgp1, active compounds read low 1.03 | locus YDR150W, strain NUM1, active compounds read low 0.993 | locus YDR159W, strain sac3, active compounds read low 0.973 | locus YDR162C, strain NBP2, active compounds read low 1.02 | locus YDR195W, strain ref2 0.963 | locus YDR297W, strain sur2, active compounds read low 0.994 | locus YDR318W, strain mcm21, active compounds read low 1 | locus YDR334W, strain swr1, active compounds read low 0.975 | locus YDR335W, strain msn5, active compounds read low 0.983 | locus YDR388W, active compounds read low 1 | locus YDR392W, strain spt3, active compounds read low 0.952 | locus YDR502C, strain sam2, active compounds read low 0.994 | locus YEL003W, strain gim4, active compounds read low 0.992 | locus YEL037C, strain rad23, active compounds read low 0.98 | locus YEL061C, strain CIN8 (second series), active compounds read low 0.972 | locus YER015W, strain faa2, active compounds read low 0.996 | locus YER016W, strain bim1, active compounds read low 0.984 | locus YER110C, active compounds read low 1.02 | locus YER111C, strain swi4, active compounds read low 0.985 | locus YER155C, strain BEM2 (second series), active compounds read low 0.993 | locus YER155C, strain BEM2, active compounds read low 0.992 | locus YER167W, strain BCK2, active compounds read low 0.996 | locus YFR010W, strain ubp6, active compounds read low 0.974 | locus YGL078C, strain dbp3, active compounds read low 1.02 | locus YGL086W, strain mad1, active compounds read low 0.99 | locus YGL167C, strain pmr1, active compounds read low 1 | locus YGL173C, strain kem1, active compounds read low 0.988 | locus YGL227W, strain vid30, active compounds read low 0.983 | locus YGL240W, strain doc1, active compounds read low 0.971 | locus YGL248W, strain PDE1, active compounds read low 1.01 | locus YGL253W, strain hxk2, active compounds read low 0.968 | locus YGR135W, strain pre9, active compounds read low 1.01 | locus YGR252W, strain gcn5, active compounds read low 1.05 | locus YHR013C, strain ard1, active compounds read low 0.988 | locus YHR027C, strain rpn1, active compounds read low 0.99 | locus YHR030C, strain SLT2, active compounds read low 1 and 0.968 | locus YHR079C, strain IRE1 (second series), active compounds read low 1.01 | locus YHR079C, strain IRE1, active compounds read low 0.972 | locus YHR094C, strain hxt1, active compounds read low 1.02 | locus YHR129C, strain ARP1, active compounds read low 1 | locus YHR142W, strain chs7, active compounds read low 0.975 | locus YHR200W, strain rpn10, active compounds read low 1 | locus YIL066C, strain RNR3, active compounds read low 1.01 | locus YIL073C, strain SPO22, active compounds read low 1.01 | locus YIL125W, strain kgd1, active compounds read low 1.01 | locus YIR030C, strain dcg1, active compounds read low 1.01 | locus YJL092W, strain hpr5, active compounds read low 0.98 | locus YJL095W, strain BCK1 (second series), active compounds read low 0.988 | locus YJL095W, strain BCK1, active compounds read low 0.982 and 0.98 | locus YJL115W, strain asf1, active compounds read low 0.984 | locus YJL129C, strain trk1, active compounds read low 1 | locus YJL134W, strain LCB3, active compounds read low 1 | locus YJL154C, strain vps35, active compounds read low 0.989 | locus YJL164C, strain tpk1, active compounds read low 1 | locus YJL166W, strain qcr8, active compounds read low 0.986 | locus YJL168C, strain set2, active compounds read low 0.996 | locus YJL187C, strain SWE1 (second series), active compounds read low 1.01 | locus YJL187C, strain SWE1, active compounds read low 1.01
